Our source for the Potency values is PubChem BioAssay (NCATS).

Inconclusive results are not listed. A call without a number means that no potency is given here. Active and inactive are the calls of the source. The call rests on the fitted dose curve; in most records, active means well fitted activation curve with a large enough effect; inconclusive means small, poorly fitted or top-dose-only effect; inactive means flat fitted curve, though single readings scatter.
Potency means the concentration at half of the fitted maximal effect.

Chain of Cellular tumor antigen p53 (Homo sapiens) (P04637 whole entry, looked up): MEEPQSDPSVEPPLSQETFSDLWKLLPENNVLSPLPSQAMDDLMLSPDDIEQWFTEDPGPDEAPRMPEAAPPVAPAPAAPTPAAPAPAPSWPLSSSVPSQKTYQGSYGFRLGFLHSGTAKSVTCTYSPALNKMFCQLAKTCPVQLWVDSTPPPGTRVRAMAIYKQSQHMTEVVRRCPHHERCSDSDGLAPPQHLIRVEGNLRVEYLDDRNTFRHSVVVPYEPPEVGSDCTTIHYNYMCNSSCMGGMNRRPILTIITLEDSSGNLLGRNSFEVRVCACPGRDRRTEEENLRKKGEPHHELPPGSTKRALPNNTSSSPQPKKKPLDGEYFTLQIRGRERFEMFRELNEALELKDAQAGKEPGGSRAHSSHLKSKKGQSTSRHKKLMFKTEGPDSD

The test concerns the target Cellular tumor antigen p53 (Homo sapiens) (UniProt P04637). In words: Primary qHTS for small molecule compounds that upregulate eGFP-tagged delta133p53alpha (in C-terminal) cells. (AID 2060324). Conditions: NCI-H358 delta133p53alpha-eGFP (C-terminal tag), GFP fluorescence imaging, 24 h; series mostly up to 57.5 µM. The method, boiled down:
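Read-out: gated-cell GFP peak intensity (laser scanning cytometer), plate-normalized with DMSO as 0% activity, after 24 h compound exposure at 37C. Cells were C-terminal eGFP-tagged delta133p53alpha NCI-H358, doxycycline-induced (100 ng/ml, 24 h) before plating.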
For orientation: qHTS replaces the single test concentration by a dilution series.
As for `O=C(OCCN1CCOCC1)C1(c2ccccc2)CCCCC1`, the Potency entry is “inactive”.

In the case of `O=C1N=C(O)CN1/N=C/c1ccc(-c2ccc([N+](=O)[O-])cc2)o1`, the Potency entry is “inactive”.

As for `NC[C@@H]1O[C@H](C23CC4CC(CC(C4)C2)C3)Cc2c1ccc(O)c2O`, the Potency was 23.9 µM (active).

As to `COc1ccc(-c2cc3ncc(C)n3c(Nc3ncccc3C(N)=O)n2)cc1OC`, the Potency was 10.7 µM (active).

As for `O=C(/C=C/c1ccc(O)c(O)c1)OCCc1ccccc1`, the Potency result was “inactive”.

As for `COc1ccc(Br)cc1S(=O)(=O)NC(=O)/C=C/c1ccccc1Cc1ccc2ccccc2c1`, the Potency entry is “inactive”.

For `C=CCN1CCc2c(cc(O)c(O)c2Cl)C(c2ccccc2)C1` (centres undefined), the Potency entry is “inactive”.

For the molecule `C=CC1(C)CC(=O)C2(O)C(C)(O1)C(OC(C)=O)C(O)C1C(C)(C)CCC(O)C12C` (centres undefined), the Potency result was “inactive”.

`Nc1ncnc2c1ncn2C1CCCC1`: the Potency entry was “inactive”.

On to `N#Cc1cc([N+](=O)[O-])c2sc(C(N)=O)[n+]([O-])c2c1`, for which the Potency result was “inactive”.

Take `Oc1ccc(/C=C/c2ccc(/C=C/c3ccc(O)cc3)c(Br)c2)cc1`: the Potency result is “inactive”.

For `O=c1cc(-c2ccccc2)oc2c(O)c(O)ccc12`, the Potency result is “inactive”.

With `O=c1oc(Cl)c(Cl)c2ccccc12`, the Potency entry is “inactive”.

With `NC(Cc1ccc(Cl)cc1)C(=O)O` (centres undefined), the Potency result is “inactive”.

`COc1cccc2c1[C@@H]1CN(CCCCn3c(=O)[nH]c4c(sc5ncc(-c6ccccc6)nc54)c3=O)C[C@@H]1CO2`: the Potency result was “inactive”.

On to `Cn1cc(C(F)(F)F)nc1-c1ccc(OCC(O)CNCCOc2ccc(O)c(C(N)=O)c2)cc1` (centres undefined), for which the Potency entry is “inactive”.

Turning to `O=C(O)C1=CC(=C(c2ccc(O)c(C(=O)O)c2)c2ccc(O)c(C(=O)O)c2)C=CC1=O`, the Potency entry was “inactive”.

For `C#CCN(C)CCCOc1ccc(Cl)cc1Cl`, the Potency result is “inactive”.

As to `OCCN1CCN(CC/C=C2/c3ccccc3Sc3ccc(C(F)(F)F)cc32)CC1`, the Potency entry was “inactive”.

As for `C[n+]1cc2c3c(ccc2c2ccc4cc5c(cc4c21)OCO5)OCO3`, the Potency is 7.57 µM (active).

Consider `NC1(C(=O)O)CC1`, for which the Potency result was “inactive”.

With `CCCCCCCCCC(=O)NC(CN1CCOCC1)[C@H](O)c1ccccc1` (some centres undefined), the Potency result was “inactive”.

Turning to `N#C/C(=C\c1ccc(O)c(O)c1)C(=O)c1ccc(O)c(O)c1`, the Potency entry was “inactive”.

As to `COC(=O)C1=C(C)NC(C)=C(C(=O)OC)C1c1ccccc1[N+](=O)[O-]`, the Potency result was “inactive”.

With `N#C/C(=C\c1ccc(O)c(O)c1)C(=O)NCCc1ccccc1`, the Potency entry is “inactive”.

Consider `Brc1c(Br)c(Br)c2n[nH]nc2c1Br`, for which the Potency result was “inactive”.

As to `CC1=C(CC(=O)O)c2cc(F)ccc2/C1=C\c1ccc(S(C)=O)cc1` (centres undefined), the Potency entry is “inactive”.

As to `OCc1cc(C(O)CNCCCCCCOCCCCc2ccccc2)ccc1O` (centres undefined), the Potency result is “inactive”.

Take `NNc1nncc2ccccc12`: the Potency entry is “inactive”.
